5 molecules from PubChem BioAssay can be followed below.

The source made the active and inactive calls.

A short description of assay [1]: small molecules captured by biotinylated probe aFSTL3 – biochemical, small-molecule microarray, fluorescence 635/667, stem cell growth factor project, primary screen (AID 1064).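 Also: measures binding of the biotinylated anti-FSTL3 antibody to printed compounds.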 As to conditions: higher = more signal.
A short description of assay [2]: binders from COS7 lysate, DM2A8 probe, primary screen, torsin A project, cell lysate, small-molecule microarray, fluorescence 635/667 (AID 1065). As to conditions: higher = more signal, COS7 lysate expressing mutant human TOR1A.
The nature of assay [3]: small molecules captured by biotinylated probe aFGF2 – biochemical, small-molecule microarray, fluorescence 635/667, stem cell growth factor project, primary screen (AID 1067).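 Also: measures binding of biotinylated aFGF2 protein to printed compounds on slides; z-score merges feature fluorescence and signal-to-noise across triplicate slides.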 As to conditions: higher = more signal.
Assay [4] is described as follows: small molecules captured by biotinylated probe aFGF10 – biochemical, small-molecule microarray, fluorescence 635/667, stem cell growth factor project, primary screen (AID 1071).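 Also: score merges 667 nm spot intensity and signal to noise from triplicate slides.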 The following applies: higher = more signal.
Assay [5] addresses Neurogenic locus notch homolog protein 2 (Homo sapiens) (UniProt Q04721). Description: small molecules binding Notch2 protein – biochemical, small-molecule microarray, 635 nm fluorescence, stem cell growth factors, primary screen (AID 1073). The following applies: higher = more signal.
Assay [6] concerns the target Pro-neuregulin-1, membrane-bound isoform (Homo sapiens) (UniProt Q02297). Description: small molecules binding neuregulin-1 protein – biochemical, small-molecule microarray, fluorescence 635/667, psychiatric disease protein project, primary screen (AID 1075).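 Also: score combines 667 nm spot fluorescence with signal to noise.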 The following applies: NRG1 binding, 635 nm fluorescence, higher = more signal.
The test system of assay [7] is Neuregulin-1 EGF-like domain. Description: small molecules binding NRG1 EGF domain – biochemical, small-molecule microarray, 635 nm fluorescence, primary screen (AID 1081).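 Also: binding of the protein to compounds printed on small-molecule microarray slides.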 The following applies: higher = more signal.
A short description of assay [8]: FRG1 expression reporter modulators in myotubes – cell-based, C2C12 myotubes, firefly/Renilla luciferase, luminescence, FRG1 inhibition for FSHD, primary screen (AID 1084). As to conditions: FRG1 promoter luciferase, higher = more signal, called active from +8 up or from −8 down.
Assay [9] in a line: small molecules captured by biotinylated probe aFST – biochemical, small-molecule microarray, fluorescence 635/667, stem cell growth factor project, primary screen (AID 1086).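 Also: score merges 667 nm fluorescence with signal-to-noise of each printed compound spot.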 As to conditions: higher = more signal.
A short description of assay [10]: binders of probe aHhip on microarray, primary screen, stem cell growth factor project, biochemical, small-molecule microarray, fluorescence 635/667 (AID 1087).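 Also: score merges spot fluorescence at 667nm with spot signal to noise ratio.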 The following applies: higher = more signal.
Assay [11] concerns PRMT1 (protein arginine N-methyltransferase 1). In words: small molecules binding arginine methyltransferase PRMT1 – biochemical, small-molecule microarray, 635 nm fluorescence, primary screen (AID 1088).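 Also: binding of Prmt1 protein to compounds spotted on small-molecule microarray slides.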 As to conditions: higher = more signal.
Assay [12] can be described thus: growth effects on S. cerevisiae YJM789 – YJM789 clinical isolate, OD600, 24 h, basal, primary screen (AID 1089).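 Also: growth of clinical yeast isolate S. cerevisiae YJM 789 seeded 1000 cells per well; test concentration not given here.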 As to conditions: higher = more signal, called active from +8 up or from −8 down.
A short description of assay [13]: S. pombe growth modifiers, basal conditions – strain 972, OD600, 24 h, no modulator, primary screen (AID 1090).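 Also: basal condition with compound alone and no growth modifier present; test concentration not given here.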 The following applies: S. pombe 972 growth, higher = more signal, called active from +8 up or from −8 down.
Assay [14] is described as follows: budding yeast growth modifiers under rapamycin – strain BY4716, OD600, 96 h, primary screen (AID 1091). Also: test concentration not given here. As to conditions: S. cerevisiae BY4716 + rapamycin, higher = more signal, called active from +8 up or from −8 down.
Assay [15] concerns the target Torsin-1A-interacting protein 2 (Homo sapiens) (UniProt Q8NFQ8). Description: small molecules binding lysate-expressed LULL1 – cell lysate, human LULL1 lysate, 635/667 nm fluorescence, primary screen (AID 1092).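 Also: probe is lysate of COS7 cells overexpressing human LULL1; score merges per-feature 667 nm fluorescence with signal-to-noise.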 As to conditions: small-molecule microarray, hLULL1 lysate binding, 635 nm fluorescence; higher = more signal.
A short description of assay [16]: optical density change of DRC41 E. coli – strain DRC41, OD650, 24 h, E. coli filamentation project, primary screen (AID 1093).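 Also: MC1000 strain lacking acrAB efflux and sulA so SOS filamentation is blocked; test concentration not given here.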 The following applies: E. coli DRC41 growth, higher = more signal, called active from +8 up or from −8 down.
Assay [17] can be described thus: probe aLefty2 binding to arrayed compounds – biochemical, biotinylated probe, 635/667 nm fluorescence, primary screen (AID 1094).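 Also: score merges spot fluorescence near 667 nm with spot signal-to-noise ratio.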 As to conditions: small-molecule microarray, higher = more signal.
Assay [18] has as its system Noggin (protein binding on small-molecule microarray). Description: small molecules binding Noggin protein – biochemical, 635/667 nm fluorescence, primary screen (AID 1095).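 Also: score merges 667 nm feature fluorescence with signal to noise over triplicate slides.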 As to conditions: 635 nm fluorescence, higher = more signal.
The target of assay [19] is Neurogenic locus notch homolog protein 3 (Homo sapiens) (UniProt Q9UM47). Description: small molecules binding NOTCH3 protein – biochemical, 635/667 nm fluorescence, primary screen (AID 1096). As to conditions: small-molecule microarray, 635 nm fluorescence, higher = more signal.
Chain of Neurogenic locus notch homolog protein 3 (Homo sapiens) (Q9UM47 whole entry, looked up): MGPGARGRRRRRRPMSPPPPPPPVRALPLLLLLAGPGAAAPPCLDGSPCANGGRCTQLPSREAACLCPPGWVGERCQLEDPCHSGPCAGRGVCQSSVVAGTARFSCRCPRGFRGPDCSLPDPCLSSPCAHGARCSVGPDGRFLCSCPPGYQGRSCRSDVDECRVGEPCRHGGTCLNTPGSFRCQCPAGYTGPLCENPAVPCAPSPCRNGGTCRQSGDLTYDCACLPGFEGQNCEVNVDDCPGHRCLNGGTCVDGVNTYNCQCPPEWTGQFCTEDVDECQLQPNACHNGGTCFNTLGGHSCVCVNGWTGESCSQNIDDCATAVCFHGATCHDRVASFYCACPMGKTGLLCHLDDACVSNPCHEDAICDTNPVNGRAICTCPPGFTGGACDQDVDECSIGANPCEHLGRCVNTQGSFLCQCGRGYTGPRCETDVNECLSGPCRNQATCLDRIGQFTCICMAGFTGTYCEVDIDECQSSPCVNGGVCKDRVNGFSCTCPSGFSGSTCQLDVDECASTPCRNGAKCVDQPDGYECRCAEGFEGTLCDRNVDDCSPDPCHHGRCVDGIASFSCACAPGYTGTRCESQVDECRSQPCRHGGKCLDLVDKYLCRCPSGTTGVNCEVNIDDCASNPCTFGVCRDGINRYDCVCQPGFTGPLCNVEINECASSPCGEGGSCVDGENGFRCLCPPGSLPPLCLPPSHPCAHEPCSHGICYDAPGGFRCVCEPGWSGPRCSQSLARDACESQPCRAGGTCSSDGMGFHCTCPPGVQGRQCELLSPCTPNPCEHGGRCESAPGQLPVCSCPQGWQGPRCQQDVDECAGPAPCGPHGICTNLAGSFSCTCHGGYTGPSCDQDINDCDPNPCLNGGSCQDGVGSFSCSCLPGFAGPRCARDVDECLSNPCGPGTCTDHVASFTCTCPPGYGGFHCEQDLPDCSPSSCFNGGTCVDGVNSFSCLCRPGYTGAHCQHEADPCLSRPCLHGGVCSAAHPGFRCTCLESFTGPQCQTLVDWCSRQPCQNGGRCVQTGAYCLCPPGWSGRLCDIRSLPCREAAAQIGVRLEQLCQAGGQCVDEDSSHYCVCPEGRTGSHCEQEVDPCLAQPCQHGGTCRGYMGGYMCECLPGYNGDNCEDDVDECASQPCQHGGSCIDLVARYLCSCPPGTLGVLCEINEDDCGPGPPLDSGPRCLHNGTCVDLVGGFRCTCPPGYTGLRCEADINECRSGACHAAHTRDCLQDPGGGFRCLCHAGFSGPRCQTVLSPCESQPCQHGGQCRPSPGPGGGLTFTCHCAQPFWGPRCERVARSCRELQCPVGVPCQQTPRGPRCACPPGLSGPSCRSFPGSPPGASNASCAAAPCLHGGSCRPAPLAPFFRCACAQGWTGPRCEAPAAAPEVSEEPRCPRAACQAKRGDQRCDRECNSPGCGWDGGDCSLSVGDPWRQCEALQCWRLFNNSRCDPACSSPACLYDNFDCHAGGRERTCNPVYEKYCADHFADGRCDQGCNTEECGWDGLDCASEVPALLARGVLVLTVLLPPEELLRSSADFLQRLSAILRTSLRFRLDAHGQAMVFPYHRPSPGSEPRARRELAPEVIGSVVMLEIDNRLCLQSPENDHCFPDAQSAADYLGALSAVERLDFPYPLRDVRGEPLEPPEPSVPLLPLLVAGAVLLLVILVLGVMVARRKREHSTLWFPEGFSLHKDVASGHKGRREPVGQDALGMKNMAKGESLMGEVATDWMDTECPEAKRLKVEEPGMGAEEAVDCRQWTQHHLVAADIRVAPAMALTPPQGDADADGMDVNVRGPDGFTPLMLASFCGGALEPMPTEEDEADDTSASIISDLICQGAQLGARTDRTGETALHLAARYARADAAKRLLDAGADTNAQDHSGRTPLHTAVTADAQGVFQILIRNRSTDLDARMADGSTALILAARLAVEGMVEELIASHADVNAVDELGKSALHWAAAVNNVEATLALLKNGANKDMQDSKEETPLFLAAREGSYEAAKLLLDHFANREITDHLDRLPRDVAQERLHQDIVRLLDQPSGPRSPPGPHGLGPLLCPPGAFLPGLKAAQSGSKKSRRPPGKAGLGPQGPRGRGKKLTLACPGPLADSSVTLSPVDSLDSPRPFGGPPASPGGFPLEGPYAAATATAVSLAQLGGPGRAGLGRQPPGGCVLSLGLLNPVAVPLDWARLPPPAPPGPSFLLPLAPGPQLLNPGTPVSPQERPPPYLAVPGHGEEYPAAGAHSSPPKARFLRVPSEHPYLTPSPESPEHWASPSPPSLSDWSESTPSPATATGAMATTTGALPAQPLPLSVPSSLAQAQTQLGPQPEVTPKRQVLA
Assay [20] can be described thus: probe aEGFR binding to arrayed compounds – biochemical, biotinylated probe, 635/667 nm fluorescence, primary screen (AID 1097).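 Also: probe is a biotinylated anti-EGFR antibody binding compounds printed on slides; score combines fluorescence near 667 nm and signal to noise of each spot.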 As to conditions: small-molecule microarray, higher = more signal.

Chain of Pro-neuregulin-1, membrane-bound isoform (Homo sapiens) (Q02297 whole entry, looked up, the tested form may be a part, canonical isoform): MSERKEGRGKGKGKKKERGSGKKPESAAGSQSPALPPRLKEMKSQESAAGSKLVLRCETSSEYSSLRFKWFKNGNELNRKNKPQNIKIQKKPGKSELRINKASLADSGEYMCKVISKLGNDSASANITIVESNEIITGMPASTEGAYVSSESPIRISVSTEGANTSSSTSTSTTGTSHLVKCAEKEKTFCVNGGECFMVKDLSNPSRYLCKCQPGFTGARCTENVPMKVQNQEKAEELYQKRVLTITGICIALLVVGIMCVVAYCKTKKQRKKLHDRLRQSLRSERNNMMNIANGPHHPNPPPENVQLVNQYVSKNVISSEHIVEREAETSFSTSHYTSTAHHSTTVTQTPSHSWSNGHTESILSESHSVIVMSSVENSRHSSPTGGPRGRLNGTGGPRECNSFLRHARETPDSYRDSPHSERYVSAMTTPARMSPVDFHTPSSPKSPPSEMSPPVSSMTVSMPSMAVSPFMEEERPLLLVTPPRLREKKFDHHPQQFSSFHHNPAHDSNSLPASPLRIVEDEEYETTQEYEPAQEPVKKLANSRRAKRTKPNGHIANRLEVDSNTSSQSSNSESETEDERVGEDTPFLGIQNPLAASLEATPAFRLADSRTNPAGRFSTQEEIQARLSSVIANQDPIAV
Chain of Torsin-1A-interacting protein 2 (Homo sapiens) (Q8NFQ8 whole entry, looked up): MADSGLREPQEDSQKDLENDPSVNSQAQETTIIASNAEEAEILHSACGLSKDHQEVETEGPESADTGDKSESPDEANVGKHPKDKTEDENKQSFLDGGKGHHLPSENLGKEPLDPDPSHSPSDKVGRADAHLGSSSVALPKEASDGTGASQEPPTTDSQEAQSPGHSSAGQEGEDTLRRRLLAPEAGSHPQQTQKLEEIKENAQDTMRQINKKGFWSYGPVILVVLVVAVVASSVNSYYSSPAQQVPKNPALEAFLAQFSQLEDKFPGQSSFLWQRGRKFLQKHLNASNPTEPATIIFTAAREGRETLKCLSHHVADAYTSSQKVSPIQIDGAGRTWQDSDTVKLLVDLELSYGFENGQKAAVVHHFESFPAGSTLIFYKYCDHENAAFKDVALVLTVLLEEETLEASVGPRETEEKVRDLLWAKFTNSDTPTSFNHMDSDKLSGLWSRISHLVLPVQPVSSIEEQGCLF

For `CC=CC(O)C1C=CC2C(=O)NC(=O)C2N1Nc1ccccn1` (stereo not given), the composite z-score was -0.293 in [1]; 0.205 in assay [2]; -0.151 in [3]; 0.204 in assay [4]; 1.03 in assay [5]; 0.934 in assay [6]. Further, the composite z-score in [7] is 1.24; in assay [9] it was 0.128; in assay [10] it was -0.0618; in assay [11] it was 1.36; in assay [15] it was 0.871; in [17], 0.0261. Besides, the results for the composite z-score in [18], in [19] and in assay [20] were 0.26, 0.542 and -0.257, respectively. Besides, the z-score was 0.571 (inactive) in assay [8]; 0.43 (inactive) in assay [12]; 1.99 (inactive) in assay [13]; 0.544 (inactive) in assay [14]; -0.565 (inactive) in [16].
Regarding `COC(=O)[C@@]1(Cc2ccccc2CN=[N+]=[N-])N=C(c2ccc(OCCCO)cc2)O[C@H]1c1ccccc1`, the composite z-score is 1.4 in assay [1]; -0.0284 in assay [2]; 0.118 in [3]; -0.774 in [4]; -0.0293 in assay [5]; 0.532 in assay [6]. The composite z-score in assay [7] is 1.2; in [9], 0.187; in [10], -0.451; in assay [11] it was 1.45; in [15], 1.94; in [17], 0.547. In addition, the composite z-score in assay [18] stood at 0.151; in assay [19] it was 0.107; in assay [20], 0.0209. The z-score in [8] is -2.17 (inactive); in [12], 0.682 (inactive); in assay [13] it was -2.11 (inactive); in assay [14], 35.9 (active); in assay [16] it was 0.77 (inactive).
Turning to `O=C1C2C=CC(C(O)c3cc(C(F)(F)F)cc(C(F)(F)F)c3)N(Nc3ccccc3F)C2C(=O)N1c1ccccc1` (stereo not given), the composite z-score in assay [1] is 0.835; in assay [2], 0.554; in assay [3], -0.0049; in [4], 0.233; in assay [5] it was 0.909; in assay [6], 1.85. The composite z-score was 1.16 in assay [7]; 0.967 in assay [9]; -0.202 in assay [10]; 1.11 in assay [11]; 3.19 in [15]; 0.0655 in assay [17]. Moreover, the composite z-score was -0.989 in assay [18], 1.07 in assay [19] and 0.0061 in assay [20]. Moreover, the z-score is 0.285 (inactive) in assay [8]; 0.503 (inactive) in assay [12]; 0.854 (inactive) in [13]; 6.9 (inactive) in assay [14]; -1.99 (inactive) in [16].
Regarding `COc1ccc([Si](C)(C)[C@H]2[C@H](CCO)O[C@@]3(C(=O)N(Cc4ccccc4)c4ccc(N5CCOC5=O)cc43)[C@@H]2C)cc1`, the composite z-score in assay [1] is -0.226; in [2], 0.0044; in assay [3] it was -0.126; in [4] it was 0.522; in [5], 0.591; in assay [6], 0.872. Moreover, the composite z-score in assay [7] is 0.828; in assay [9], 0.135; in assay [10], -0.226; in assay [11], 1.13; in assay [15] it was 1.64; in assay [17] it was -0.0769. In addition, the composite z-score in assay [18] is 0.517; in assay [19], 1.12; in assay [20] it was -0.0152. The z-score is -2.79 (inactive) in assay [8]; 0.948 (inactive) in [12]; -0.0089 (inactive) in assay [13]; 16.7 (active) in [14]; 0.147 (inactive) in assay [16].
As for `C=CCN1C(=O)[C@]2(O[C@H](CCO)[C@@H]([Si](C)(C)c3ccc(OC)cc3)[C@@H]2C)c2cc(NC(=O)c3ccc(OC)cc3)ccc21`, the composite z-score in assay [1] was -0.429; in assay [2], 0.421; in assay [3], -0.105; in [4] it was 0.3; in [5] it was 0.384; in assay [6], 0.686. Besides, the composite z-score in [7] was 1.09; in assay [9] it was 0.346; in assay [10], -0.204; in assay [11], 1.5; in assay [15] it was 0.739; in assay [17], -0.166. In addition, the composite z-score is 1.62 in assay [18], 0.924 in assay [19] and -0.111 in assay [20]. Moreover, the z-score was -3.52 (inactive) in assay [8]; 0.405 (inactive) in [12]; -1.91 (inactive) in assay [13]; 2.89 (inactive) in assay [14]; 0.577 (inactive) in [16].
